The nature of assay [1]: rapamycin-like changes in RPL19A-GFP expression – cell-based, S. cerevisiae, multiplex flow cytometry, primary screen (AID 1862; in the data active = percent of DMSO control GFP below about 86%;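 also: lower values mimic rapamycin by blocking the RPL19A rise seen in DMSO cells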). As to conditions: S. cerevisiae RPL19A-GFP strain, flow cytometry fluorescence, 3 h; at 10 µM; stronger effect = lower value.
Assay [2] can be described thus: TOR pathway GLN3 branch reporter MEP2-GFP changes – S. cerevisiae, multiplex flow cytometry, primary screen (AID 1867;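 active = GFP response, as percent of the DMSO control, above the screen-wide mean plus 3 SD, about 139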;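 also: median GFP channel fluorescence of barcode-gated MEP2-GFP cells measured by flow cytometry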). Conditions: S. cerevisiae MEP2-GFP strain, 3 h, at 10 µM, stronger effect = higher value, 100% means same as DMSO wells.
Assay [3] in a line: TOR pathway RTG branch CIT2 reporter changes – S. cerevisiae, GFP fusion, multiplex flow cytometry, primary screen (AID 1870;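 active = percent response above a set limit, the screen-wide mean plus 3 SD, cut at about 130% in these data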;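 also: barcoded CIT2-GFP strain pooled with four other GFP strains with rapamycin as positive control; median GFP fluorescence per well over plate mean of DMSO wells so 100% = DMSO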). As to conditions: S. cerevisiae CIT2-GFP expression, 3 h, at 10 µM, stronger effect = higher value. Background: In flow cytometry, cells or beads pass a laser one at a time.
Assay [4] can be described thus: TOR pathway LAP4-GFP level changes – S. cerevisiae, multiplex flow cytometry, primary screen (AID 1873;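 active = GFP signal, as percent of the solvent control, above the screen mean plus 3 SD, about 149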). As to conditions: S. cerevisiae LAP4-GFP expression, 3 h, at 10 µM, stronger effect = higher value.
Assay [5] can be described thus: yeast AGP1-GFP level changes, GLN3 branch – cell-based, multiplex flow cytometry, S. cerevisiae, primary screen (AID 1887;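 active = GFP signal above the screen-wide mean plus 3 SD, that is over about 124.5% of the solvent control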;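 also: AGP1-GFP fusion strain of S. cerevisiae within a five-strain barcoded multiplex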). Conditions: 3 h, at 10 µM, stronger effect = higher value.
Assay [6] in a line: reduced mouse 2C T cell binding to pMHC/ICAM-1 vesicles – MLPCN validation set, flow cytometry, LFA-1/ICAM-1 modulator project, pilot screen (AID 2523;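 active = response below a set limit, under 55% cells CD8-positive and vesicle-bound, and CD8 cells' 90th-percentile brightness under 279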;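 as to vesicle binding response: mean PE anti-B7-1 fluorescence of CD8+ cells relative to row control; 100% = QL9-loaded vesicles with DMSO vehicle in the same plate row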). Conditions: 2C mouse CD8+ T cells, at 7 µM, stronger effect = lower value; double positive events: measured here: CD8+/vesicle+ event percentage.
Assay [7] addresses Integrin beta-1 (Homo sapiens) + Integrin alpha-4 (Homo sapiens) (UniProt P13612+P05556). Nature of the assay: alpha4beta1 integrin LIBS antibody binding reduction – U937 cells, HUTS-21 mAb, flow cytometry, validation set, VLA-4 allosteric modulator project, pilot screen (AID 2674;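 active = inhibition above 50%, about 3 SD of the validation set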;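 also: antibody binding induced by the VLA-4 ligand LDV present at three times its Kd; 0% = LDV ligand with antibody and no compound and 100% = antibody without LDV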). As to conditions: HUTS-21 LIBS mAb binding, at 6.7 µM, stronger effect = higher value, binding induced by LDV ligand.

The nature of assay [8]: calorie-restriction mimetic ROS inhibitors, yeast – validation compound set, pilot screen (AID 2706;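 active = superoxide response below 65% of plate, a cut near 3 SD across the whole screen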;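 also: yeast exposed to compound for one week at 30 degrees C before staining; 100% = mean of all compound wells on the same plate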). Conditions: S. cerevisiae aging, superoxide DHE fluorescence; at 10 µM; stronger effect = lower value.
Assay [9] addresses Beta-adrenergic receptor kinase 1 (Homo sapiens) (UniProt P25098). Nature of the assay: GRK2 binders displacing RNA aptamer, biochemical, validation, human GRK2, bead flow cytometry (AID 488806;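 active = aptamer binding inhibition above 30%, about 3 SD of noise from non-fluorescent compounds; inactive = inhibition at or below 30%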). As to conditions: bead-bound GRK2, FAM-aptamer displacement, at 10 µM, stronger effect = higher value.
The target in assay [10] is Beta-2 adrenergic receptor (Homo sapiens) (UniProt P07550). Nature of the assay: agonist-induced loss of surface beta2AR – cell-based, FAP fluorogen, flow cytometry, validation set, pilot screen (AID 504459;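 active = percent response above 42, roughly 3 SD of non-fluorescent test compounds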;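 also: agonist-driven loss of surface beta2AR via internalization measured by FAP dye flow cytometry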). As to conditions: Am2.2-beta2AR cells, at 10 µM, stronger effect = higher value.
Beta-2 adrenergic receptor (Homo sapiens), sequence (P07550 whole entry, looked up): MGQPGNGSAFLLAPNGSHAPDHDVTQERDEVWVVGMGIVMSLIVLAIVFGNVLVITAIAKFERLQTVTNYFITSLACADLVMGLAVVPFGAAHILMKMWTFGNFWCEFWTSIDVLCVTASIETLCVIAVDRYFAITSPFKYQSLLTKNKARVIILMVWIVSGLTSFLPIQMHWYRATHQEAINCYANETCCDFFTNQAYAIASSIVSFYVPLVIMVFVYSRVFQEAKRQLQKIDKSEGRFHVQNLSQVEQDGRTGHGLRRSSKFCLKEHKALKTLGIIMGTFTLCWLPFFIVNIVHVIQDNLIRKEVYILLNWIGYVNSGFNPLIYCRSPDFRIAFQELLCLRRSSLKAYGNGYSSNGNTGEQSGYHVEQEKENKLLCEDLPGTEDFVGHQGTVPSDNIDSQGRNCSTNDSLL
Assay [11] concerns the target AP-2 complex subunit beta (Homo sapiens) (UniProt P63010). Nature of the assay: beta-arrestin/AP2 interaction blockers – biochemical, validation set, GST-AP2 beads, flow cytometry, pilot screen (AID 504541).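 Also: AP2 carries R879A mutation and is captured from E. coli lysate; bead-bound FITC arrestin peptide fluorescence measuring arrestin peptide binding to AP2; 0% = DMSO wells and 100% = excess unlabeled arrestin peptide control.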 Conditions: FITC arrestin peptide, at 10 µM, stronger effect = higher value, AP2 beta2 appendage fragment, R879A mutant.
The nature of assay [12]: cytosolic pH regulators acting via V-ATPase – S. cerevisiae, pHLuorin, HTS validation (AID 504600; in the data active = response above about 15%;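 also: plate controls were DMSO for no effect and reference compound for full effect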). Conditions: V-ATPase proton transport, at 10 µM, stronger effect = higher value.
The test system of assay [13] is anti-desmoglein-3 scFv antibody binding to human DSG3. Nature of the assay: blockers of pathogenic pemphigus antibody–desmoglein-3 binding – biochemical, validation compound set, bead-based, flow cytometry, pilot screen (AID 588368;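 active = binding below the plate cutoff, the plate median minus 3 SD, with a reading above zero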;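 also: signal is the median channel fluorescence of bead-bound GFP antibody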). Conditions: Protein G beads, DSG3-Fc, scFv-GFP binding, at 10 µM, stronger effect = lower value.
A short description of assay [14]: Nile Red efflux blockade in pump-expressing yeast – validation compound set, multiplex, phenotypic, pilot screen (AID 588506;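 active = efflux inhibition above 0.42, the validation set average plus 4 SD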;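 also: Nile Red retained in cells so higher fluorescence means more efflux inhibition; 0 = negative control wells and 1 = enniatin B 25 µM full block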). As to conditions: S. cerevisiae pump-expressing triplex, Nile Red efflux flow cytometry; at 10 µM; stronger effect = higher value; the pumps come from Candida albicans.
The target in assay [15] is ATP-binding cassette sub-family B member 6 (Homo sapiens) (UniProt Q9NP58). Nature of the assay: blockers of ABCB6-driven porphyrin uptake – K562-ABCB6 cells, flow cytometry, validation set, pilot screen (AID 588550;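 active = inhibition above the screen-wide mean plus 3 SD, about 51%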;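 also: 0% = DMSO wells and 100% = benzethonium chloride 70 µM positive control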). Conditions: K562-ABCB6 porphyrin accumulation, 1 h, at 10 µM, stronger effect = higher value.
ATP-binding cassette sub-family B member 6 (Homo sapiens), sequence (Q9NP58 whole entry, looked up): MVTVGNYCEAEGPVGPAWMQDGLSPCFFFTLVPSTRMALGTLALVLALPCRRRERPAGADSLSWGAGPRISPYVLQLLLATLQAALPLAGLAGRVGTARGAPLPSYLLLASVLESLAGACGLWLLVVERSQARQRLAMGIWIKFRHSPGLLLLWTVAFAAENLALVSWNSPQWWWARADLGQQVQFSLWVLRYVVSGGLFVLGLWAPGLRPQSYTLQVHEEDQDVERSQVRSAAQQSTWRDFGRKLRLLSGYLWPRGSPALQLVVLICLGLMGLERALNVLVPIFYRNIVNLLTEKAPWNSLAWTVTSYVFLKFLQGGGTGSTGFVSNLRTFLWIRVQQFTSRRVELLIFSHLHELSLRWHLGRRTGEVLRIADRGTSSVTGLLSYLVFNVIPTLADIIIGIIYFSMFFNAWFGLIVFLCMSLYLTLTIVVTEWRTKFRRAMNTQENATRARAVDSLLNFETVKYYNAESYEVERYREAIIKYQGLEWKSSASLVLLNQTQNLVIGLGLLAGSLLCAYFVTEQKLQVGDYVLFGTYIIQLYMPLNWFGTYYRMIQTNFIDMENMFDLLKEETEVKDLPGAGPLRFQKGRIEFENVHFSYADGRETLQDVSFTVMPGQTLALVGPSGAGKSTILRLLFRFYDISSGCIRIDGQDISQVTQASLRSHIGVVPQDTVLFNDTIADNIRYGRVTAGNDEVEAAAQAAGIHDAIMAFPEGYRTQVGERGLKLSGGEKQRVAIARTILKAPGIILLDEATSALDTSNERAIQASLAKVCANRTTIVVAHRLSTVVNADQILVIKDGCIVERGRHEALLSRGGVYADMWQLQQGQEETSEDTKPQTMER
Assay [16] in a line: AML differentiation inducers, ER-HoxA9 marrow cells – cell-based, GFP/MAC1 double positive, flow cytometry, validation set, primary screen (AID 588685;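 active = differentiation response of at least 50%, scaled between solvent and reference control, from cells with both markers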;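 also: compound exposure lasts four days before antibody staining and flow analysis; 0% = DMSO wells and 100% = 5 µM fulvestrant positive control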). Conditions: stronger effect = higher value, normalized: vehicle 0, fulvestrant 100.

Inconclusive results are not listed. Calls of active or inactive are those of the source.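 The calls were made as follows, unless noted: active = inhibition above 54%, about 3 SD of non-fluorescent compounds; inactive = the rest.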

What is called inhibition is the drop in the measured response relative to a control, in per cent.

AP-2 complex subunit beta (Homo sapiens), sequence (P63010 whole entry, looked up, the tested form may be a part, one chain of several): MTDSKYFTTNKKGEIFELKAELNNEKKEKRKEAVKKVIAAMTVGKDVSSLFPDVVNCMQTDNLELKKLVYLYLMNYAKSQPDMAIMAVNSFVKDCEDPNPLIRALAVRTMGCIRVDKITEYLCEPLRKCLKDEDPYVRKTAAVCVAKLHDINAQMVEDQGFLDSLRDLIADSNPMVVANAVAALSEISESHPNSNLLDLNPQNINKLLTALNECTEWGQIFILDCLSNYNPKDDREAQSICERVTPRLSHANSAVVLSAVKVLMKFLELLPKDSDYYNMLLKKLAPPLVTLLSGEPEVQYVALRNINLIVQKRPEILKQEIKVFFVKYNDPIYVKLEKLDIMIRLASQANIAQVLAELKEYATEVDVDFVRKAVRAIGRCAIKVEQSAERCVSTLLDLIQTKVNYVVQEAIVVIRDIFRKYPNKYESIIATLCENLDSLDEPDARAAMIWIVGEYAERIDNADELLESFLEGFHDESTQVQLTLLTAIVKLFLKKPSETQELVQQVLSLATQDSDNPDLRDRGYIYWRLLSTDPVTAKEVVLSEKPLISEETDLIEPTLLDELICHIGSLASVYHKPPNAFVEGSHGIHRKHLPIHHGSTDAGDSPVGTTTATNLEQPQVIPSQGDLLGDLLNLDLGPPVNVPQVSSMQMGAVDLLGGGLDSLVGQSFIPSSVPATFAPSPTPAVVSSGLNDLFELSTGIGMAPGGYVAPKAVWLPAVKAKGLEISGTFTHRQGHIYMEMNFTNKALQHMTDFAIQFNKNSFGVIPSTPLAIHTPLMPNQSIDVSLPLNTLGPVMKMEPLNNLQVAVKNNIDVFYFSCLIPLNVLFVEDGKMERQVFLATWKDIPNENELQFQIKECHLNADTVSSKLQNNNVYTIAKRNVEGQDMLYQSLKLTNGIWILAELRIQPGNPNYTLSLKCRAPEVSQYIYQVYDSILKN
Beta-adrenergic receptor kinase 1 (Homo sapiens), sequence (P25098 whole entry, looked up): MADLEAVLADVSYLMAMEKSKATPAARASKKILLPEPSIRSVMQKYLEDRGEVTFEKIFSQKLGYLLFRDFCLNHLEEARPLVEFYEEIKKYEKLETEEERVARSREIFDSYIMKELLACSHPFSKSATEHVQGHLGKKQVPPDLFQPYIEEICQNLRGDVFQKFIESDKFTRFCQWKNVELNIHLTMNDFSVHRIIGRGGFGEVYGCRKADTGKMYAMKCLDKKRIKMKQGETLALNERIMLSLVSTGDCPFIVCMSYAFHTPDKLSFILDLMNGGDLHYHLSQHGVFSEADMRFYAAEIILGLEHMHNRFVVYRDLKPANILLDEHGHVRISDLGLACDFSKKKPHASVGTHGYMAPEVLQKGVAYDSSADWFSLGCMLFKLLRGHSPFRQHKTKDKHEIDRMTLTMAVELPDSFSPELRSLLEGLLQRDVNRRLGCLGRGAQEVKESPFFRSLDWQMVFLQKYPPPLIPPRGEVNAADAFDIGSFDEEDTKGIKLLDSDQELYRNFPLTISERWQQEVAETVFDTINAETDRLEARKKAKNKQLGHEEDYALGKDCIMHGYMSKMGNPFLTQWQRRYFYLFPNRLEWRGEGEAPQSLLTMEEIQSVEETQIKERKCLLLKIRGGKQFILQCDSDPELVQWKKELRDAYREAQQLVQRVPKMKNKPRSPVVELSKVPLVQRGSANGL
Integrin beta-1 (Homo sapiens) + Integrin alpha-4 (Homo sapiens), sequence (P05556 whole entry, looked up): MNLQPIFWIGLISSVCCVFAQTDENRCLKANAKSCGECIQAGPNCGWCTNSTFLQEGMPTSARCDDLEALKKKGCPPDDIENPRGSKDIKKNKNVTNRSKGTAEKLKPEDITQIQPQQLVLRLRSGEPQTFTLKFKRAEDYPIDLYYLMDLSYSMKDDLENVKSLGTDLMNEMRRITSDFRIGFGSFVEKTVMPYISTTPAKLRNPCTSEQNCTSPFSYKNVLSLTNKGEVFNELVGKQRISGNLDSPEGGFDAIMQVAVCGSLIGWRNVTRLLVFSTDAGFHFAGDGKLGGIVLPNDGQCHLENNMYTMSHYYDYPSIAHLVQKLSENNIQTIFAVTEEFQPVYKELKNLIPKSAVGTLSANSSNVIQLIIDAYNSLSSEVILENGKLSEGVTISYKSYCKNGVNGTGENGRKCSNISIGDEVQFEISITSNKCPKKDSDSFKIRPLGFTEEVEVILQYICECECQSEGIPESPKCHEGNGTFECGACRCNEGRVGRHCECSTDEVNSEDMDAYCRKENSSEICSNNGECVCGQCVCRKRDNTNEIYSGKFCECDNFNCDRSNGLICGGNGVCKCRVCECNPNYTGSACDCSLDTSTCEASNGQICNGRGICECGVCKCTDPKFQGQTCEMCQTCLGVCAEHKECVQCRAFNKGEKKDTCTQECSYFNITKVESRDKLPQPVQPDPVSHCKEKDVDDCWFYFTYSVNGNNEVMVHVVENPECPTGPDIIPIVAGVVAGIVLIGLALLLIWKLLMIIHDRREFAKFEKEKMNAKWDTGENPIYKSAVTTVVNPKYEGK
Integrin beta-1 (Homo sapiens) + Integrin alpha-4 (Homo sapiens), sequence (P13612 whole entry, looked up): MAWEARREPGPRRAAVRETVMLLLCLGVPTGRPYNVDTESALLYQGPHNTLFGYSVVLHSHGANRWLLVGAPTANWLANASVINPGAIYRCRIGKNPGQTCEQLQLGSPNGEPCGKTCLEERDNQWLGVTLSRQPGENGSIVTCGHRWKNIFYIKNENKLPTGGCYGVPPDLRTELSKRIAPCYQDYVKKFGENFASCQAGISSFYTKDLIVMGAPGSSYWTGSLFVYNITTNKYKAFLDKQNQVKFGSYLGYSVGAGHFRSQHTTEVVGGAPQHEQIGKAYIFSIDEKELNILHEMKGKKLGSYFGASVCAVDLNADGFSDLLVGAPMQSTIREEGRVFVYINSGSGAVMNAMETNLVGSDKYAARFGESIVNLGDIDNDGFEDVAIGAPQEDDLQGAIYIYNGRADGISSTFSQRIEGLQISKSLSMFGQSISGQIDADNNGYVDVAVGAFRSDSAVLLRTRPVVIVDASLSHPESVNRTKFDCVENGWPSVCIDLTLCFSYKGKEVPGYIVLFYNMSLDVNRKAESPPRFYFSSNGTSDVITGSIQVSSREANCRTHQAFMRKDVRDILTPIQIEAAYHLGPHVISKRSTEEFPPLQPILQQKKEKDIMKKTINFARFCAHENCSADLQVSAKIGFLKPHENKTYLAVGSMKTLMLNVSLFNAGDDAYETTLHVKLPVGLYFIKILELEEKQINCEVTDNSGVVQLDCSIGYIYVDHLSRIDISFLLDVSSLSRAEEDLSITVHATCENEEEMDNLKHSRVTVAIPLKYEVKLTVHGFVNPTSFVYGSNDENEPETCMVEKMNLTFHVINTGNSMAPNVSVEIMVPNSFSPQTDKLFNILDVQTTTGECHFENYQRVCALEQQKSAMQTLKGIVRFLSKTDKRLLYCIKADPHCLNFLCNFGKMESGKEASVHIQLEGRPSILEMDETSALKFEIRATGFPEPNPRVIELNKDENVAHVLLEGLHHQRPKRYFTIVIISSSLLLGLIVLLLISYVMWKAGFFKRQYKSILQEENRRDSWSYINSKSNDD

As to `CC(OC(=O)c1cc(=O)[nH]c2ccccc12)C(=O)c1ccccc1` (stereo not drawn), in assay [1], the percent of DMSO control GFP is 99.6% (inactive). Also, the results for the GFP response vs DMSO in assay [2] and in [4] were 101% (inactive) and 107% (inactive), respectively. For the same compound, the percent response of DMSO control in assay [3] was 106% (inactive). In addition, the GFP response, % of DMSO in [5] is 105% (inactive). The double positive events in [6] was 58.9%. Moreover, the vesicle binding response in [6] was 174% (inactive). The inhibition was -15.8% (inactive) in assay [7], -9.56% (inactive) in assay [11] and 41% (inactive) in assay [15]. Further, in assay [8], the superoxide response (% of plate) is 96.4% (inactive). Moreover, the aptamer binding inhibition in assay [9] is -2% (inactive). Besides, the response was 1.78% (inactive) in assay [10] and 0.61% (inactive) in [12]. Besides, the binding (% of control) in assay [13] was 106% (inactive). Further, the efflux inhibition (fraction of control) in assay [14] is -0.61 (inactive). The differentiation response in assay [16] is -4.57% (inactive).
Turning to `CCc1c(C(C)=O)oc2ccc3c(C)cc(=O)oc3c12`, the percent of DMSO control GFP in assay [1] was 94.6% (inactive). Moreover, the GFP response vs DMSO in assay [2] was 125% (inactive); in assay [4], 91.9% (inactive). The percent response of DMSO control in assay [3] was 115% (inactive). For the same compound, in [5], the GFP response, % of DMSO is 101% (inactive). In [6], this compound returned a double positive events of 61.9%. The vesicle binding response in assay [6] was 146% (inactive). The figures for the inhibition in [7], in assay [11] and in [15] were -13.9% (inactive), -11.6% (inactive) and 11% (inactive), respectively. Also, in assay [8], the superoxide response (% of plate) was 92.5% (inactive). In addition, in assay [9], the aptamer binding inhibition is 1% (inactive). Moreover, the response was 1.28% (inactive) in [10] and 0.32% (inactive) in assay [12]. In addition, the binding (% of control) in assay [13] is 99% (inactive). Further, the efflux inhibition (fraction of control) in [14] was -0.17 (inactive). The differentiation response in assay [16] is 9.01% (inactive).
For `Cc1ccc([N+](=O)[O-])cc1NC1OC(CO)C(O)C1O` (stereo not drawn), the percent of DMSO control GFP in [1] is 102% (inactive). Also, the values for the GFP response vs DMSO in [2] and in [4] were 105% (inactive) and 120% (inactive), respectively. In assay [3], the percent response of DMSO control was 104% (inactive). The GFP response, % of DMSO in assay [5] was 109% (inactive). Further, in [6], the double positive events was 56.8%. Also, in assay [6], the vesicle binding response was 186% (inactive). In addition, the inhibition in assay [7] was -16.4% (inactive); in [11], 7.17% (inactive); in [15] it was 3% (inactive). In addition, in assay [8], the superoxide response (% of plate) is 108% (inactive). In addition, in assay [9], the aptamer binding inhibition is 4% (inactive). For the same compound, the figures for the response in [10] and in assay [12] were -23% (inactive) and 2.59% (inactive), respectively. Moreover, the binding (% of control) in assay [13] was 103% (inactive). In addition, the efflux inhibition (fraction of control) in assay [14] is -0.04 (inactive). For the same compound, the differentiation response in assay [16] is 2.89% (inactive).
With `COCc1cc(=O)[nH]c(/N=C(\N)Nc2ccc(Oc3ccccc3)cc2)n1`, in assay [1], the percent of DMSO control GFP was 96.9% (inactive). In addition, the GFP response vs DMSO in [2] is 118% (inactive); in [4] it was 109% (inactive). In addition, in assay [3], the percent response of DMSO control is 83.4% (inactive). Moreover, the GFP response, % of DMSO in assay [5] was 97.8% (inactive). This compound returned a double positive events in assay [6] of 60.6%. The vesicle binding response in assay [6] is 216% (inactive). Besides, the inhibition is -1.79% (inactive) in assay [7], -1.38% (inactive) in assay [11] and 12% (inactive) in [15]. Besides, the superoxide response (% of plate) in assay [8] is 94.8% (inactive). Further, in [9], the aptamer binding inhibition was 2% (inactive). In addition, the response in assay [10] is 17.9% (inactive); in assay [12], -1.49% (inactive). For the same compound, the binding (% of control) in [13] is 99.3% (inactive). Further, the efflux inhibition (fraction of control) in [14] is 0.01 (inactive). Besides, the differentiation response in [16] is 10.4% (inactive).

The values above are taken from PubChem BioAssay.
